Source: US20040171041, “Preparation and use of single-stranded transcription substrates for synthesis of transcription products corresponding to target sequences” (published 2004)

Molecular target: T1, mini-vRNAP (N4 virion RNA polymerase transcriptionally active domain, His-tagged) (Bacteriophage N4, UniProt Q859P9 SEQ:38-1143)
T1 sequence: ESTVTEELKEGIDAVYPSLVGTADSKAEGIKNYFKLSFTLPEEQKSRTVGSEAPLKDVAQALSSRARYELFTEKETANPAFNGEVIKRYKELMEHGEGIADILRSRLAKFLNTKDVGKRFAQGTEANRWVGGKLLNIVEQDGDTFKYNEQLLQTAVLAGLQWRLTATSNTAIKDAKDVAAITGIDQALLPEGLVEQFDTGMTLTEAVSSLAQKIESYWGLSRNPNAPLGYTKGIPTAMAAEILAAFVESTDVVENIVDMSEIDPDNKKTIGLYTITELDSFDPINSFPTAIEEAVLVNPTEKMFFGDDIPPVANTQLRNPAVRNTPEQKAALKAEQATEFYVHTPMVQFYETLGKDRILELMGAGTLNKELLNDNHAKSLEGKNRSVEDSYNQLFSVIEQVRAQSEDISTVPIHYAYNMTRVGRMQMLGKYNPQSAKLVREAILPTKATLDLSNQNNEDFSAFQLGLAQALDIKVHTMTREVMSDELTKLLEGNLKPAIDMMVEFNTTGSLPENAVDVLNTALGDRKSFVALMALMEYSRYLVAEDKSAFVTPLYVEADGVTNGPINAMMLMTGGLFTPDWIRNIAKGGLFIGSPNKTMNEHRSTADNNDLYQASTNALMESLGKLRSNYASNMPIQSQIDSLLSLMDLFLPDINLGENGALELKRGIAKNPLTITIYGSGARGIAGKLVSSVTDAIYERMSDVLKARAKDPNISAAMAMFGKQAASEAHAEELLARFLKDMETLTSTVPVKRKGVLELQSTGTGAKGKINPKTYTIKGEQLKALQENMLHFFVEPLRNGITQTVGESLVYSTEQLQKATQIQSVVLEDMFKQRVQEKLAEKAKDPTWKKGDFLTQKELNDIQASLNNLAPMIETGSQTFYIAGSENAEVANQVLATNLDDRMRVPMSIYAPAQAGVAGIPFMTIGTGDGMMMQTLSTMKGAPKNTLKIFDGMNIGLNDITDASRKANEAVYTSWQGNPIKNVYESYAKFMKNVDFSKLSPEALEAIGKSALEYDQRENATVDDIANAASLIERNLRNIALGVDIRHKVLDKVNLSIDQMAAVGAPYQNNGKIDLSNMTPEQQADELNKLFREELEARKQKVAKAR
Experiment: filter; further one order of magnitude reduction versus -2 pairing
Conditions: tags: N-terminal His6 (pBAD B leader); hairpin, extended stem; ssDNA; [NONE]
Source text: To study the sequence determinants of promoter binding, 20 base-long promoter oligonucleotides, containing the wild-type vRNAP promoter P2 sequence and substituted at every position with a single 5-Iodo-dU, were used. Whenever substitutions were made in the stem, the corresponding pairing base was changed to A. These oligonucleotides were ³²P end-labeled and used to determine the enzyme's affinity for promoter DNAs by a filter binding assay and the ability to crosslink to mini-vRNAP upon UV irradiation at 320 nm.
The effect of changes in the stem length of the hairpin on the ability of mini-vRNAP to bind P2 promoter DNA was analyzed. […] The stem can be shortened by two base pairs without change in the binding affinity. […] No binding is observed if one more nucleotide is removed and the loop cannot form.

Sequence	binding signal [fold lower affinity]
TCCAAAAGAAGCGGAGCTTCTTTTG	~1000
